The values below come from ChEMBL document CHEMBL3988442, “University of Dundee, Small-Polar-MMV Screening Library” (2021).

The whole screen tested about 48,000 compounds, of which about 13,000 (27%) showed an effect of 50% or more. Some of the results follow.

In the test the test system is Wolbachia pipientis. The experiment in a line: Anti-Wolbachia Cell-Based Screen. It is filed as functional. Further details: scale not given: in the data most compounds retested in dose-response had high values. The following applies: 5 µM.
Consider `CCOc1ncccc1-c1cc2c(cc1C(N)=O)OCO2`, for which the “Percent Effect” value is reported as 2.212%.
For `COCCn1cc2c(n1)C(CNCc1ccc(F)cc1)OCC2.O=C(O)C(F)(F)F.O=C(O)C(F)(F)F` (configuration not stated), the “Percent Effect” value is 10.33%.
Regarding `O=C(NCC1CCCO1)c1cc(-c2cccnc2)c2cnccc2n1` (configuration not stated), the “Percent Effect” value is reported as 70.74%.
As for `COc1c(CNCCNC(=O)Cc2ccc(F)cc2)c(C)nn1C`, the “Percent Effect” value is recorded as -0.8821%.
Turning to `O=C(c1cnccn1)N1CCC2(CCN(Cc3ccsc3)C2)CC1`, the “Percent Effect” value stood at 113.3%.
For `CC(NC(N)=O)C(=O)N(C)CCCc1cc(-c2ccccc2)no1` (configuration not stated), the “Percent Effect” value is recorded as -0.2623%.
With `Cc1ncnc2c1CCN(C(=O)N(C)C)CC2` the figure was 95.78%; with `COc1c(CNCC(O)c2ccccc2)c(C(C)C)nn1C` (configuration not stated), 92.93%; with `CC(C)CC(N)C1=N/C(=C2\N=CN=N2)NO1` (configuration not stated), -1.816%.
As for `Cc1nn(C)c(C)c1C1CCCN1C(=O)c1nccnc1N` (configuration not stated), the “Percent Effect” value is recorded as 101%.
In the case of `COc1cccc(C2CCN2C(=O)c2cnccn2)c1` (configuration not stated), the “Percent Effect” value was -9.896%.
The value for `CC(NC(=O)NC1CCN(Cc2ccncc2)CC1)c1ccccc1F` (configuration not stated) was -8.351%.
In the case of `O=C(Cn1[nH]c2ccccc2c1=O)N1CCCC(CC2CC2)(C(=O)O)C1` (configuration not stated), the “Percent Effect” value is -7.331%.
Turning to `Cc1nc(CN(C)C(=O)c2ccc(Cn3cnnn3)cc2)cs1`, the “Percent Effect” value came out at -19.39%.
With `CN(C)C(=O)c1nc(CN2CC(Cc3ccccc3)CC2=O)no1` (configuration not stated) the figure was 4.683%; with `Cc1cc(C(=O)N2CC(=O)Nc3cnccc32)c(Cl)cc1F`, -6.598%; with `CC(NC(=O)C1(NC(=O)c2ccc3[nH]ncc3c2)CCCC1)C1CC1` (configuration not stated), -1.4%.
With `COC(=O)N1CCCCC1C(=O)N1CCC(c2ccncc2)CC1` (configuration not stated) the figure was -8.744%.
The value for `CN(C)[C@@H]1CCN(c2ncccn2)[C@H]1Cc1cccnc1.O=C(O)C(F)(F)F.O=C(O)C(F)(F)F` was 5.907%.
Turning to `Cc1ccc(NC2CCCN(C3Cc4ccccc4C3)C2)nn1` (configuration not stated), the “Percent Effect” value is given as -17.09%.
With `CS(=O)(=O)CC(=O)NCC1OCCc2cn(CC3CC3)nc21` (configuration not stated) the figure was -2.36%; with `COc1ccc(NC(=O)CCn2nc(-c3cccs3)oc2=O)cc1OC`, 106%; with `CCc1cc(O)nc(C2CCCN(Cc3ccncc3)C2)n1` (configuration not stated), 119.5%.
Consider `Cc1occc1C(=O)N1CCC2(CCN(Cc3nccs3)C2)CC1.O=C(O)C(F)(F)F`, for which the “Percent Effect” value was found to be -10.35%.
Consider `CN(CCc1ccccc1)c1cnn(Cc2ccccn2)c(=O)c1`, for which the “Percent Effect” value was 5.151%.
`Cn1cccc1C(=O)NCc1cnc2n1CCN(c1ccccn1)C2`: the “Percent Effect” value is recorded as -1.189%.
With `CC(=O)Nn1c(C)cc(CN2CCC(c3ccncc3)CC2)c1C` the figure was -4.141%; with `Cc1nc(N2CCN(C)CC2)ncc1C(=O)N1CCC(O)(CO)CC1`, -3.993%; with `O[C@H]1CCN(CC2CCOC2)[C@H]1Cc1ccncc1` (some centres not stated), -12.65%.
As to `COc1cccc2c(=O)n(Cc3cc(C4CC4)[nH]n3)cnc12`, the “Percent Effect” value is recorded as 104.8%.
With `COc1cccc(CN2CCC3(CC(Nc4ccncn4)C3)C2)c1F` (configuration not stated), the “Percent Effect” value was 97.57%.
For `Cc1cccnc1N1CCN(C(=O)CCc2cn3ccccc3n2)CC1`, the “Percent Effect” value amounted to -2.508%.
`COCc1noc(CNc2nc(C3CCCC3)nc3c2CCNCC3)n1`: the “Percent Effect” value was found to be -2.329%.
The value for `COc1ccc(NC(C)C(=O)N2CCCC2)cn1` (configuration not stated) was 2.582%; that for `O=C(CCNc1ccc(Cl)cn1)NCc1ccncc1` was -15.58%.
For the molecule `O=C(CCCn1cncn1)N1CCCC1c1noc(C2CC2)n1` (configuration not stated), the “Percent Effect” value is 94.63%.
Take `COc1cccc(C(C(=O)O)N2CCCN(c3ccnc(C)c3)CC2)c1` (configuration not stated): the “Percent Effect” value was 11.66%.
Turning to `Cc1cc(-c2ccc(=O)n(C3CCN(C(=O)C4CCC4)CC3)n2)c(C)o1`, the “Percent Effect” value was 91.93%.
`O=C1N(CCO)CCCC12CCN(Cc1noc(C3CCCC3)n1)C2` (configuration not stated): the “Percent Effect” value is given as -14.7%.
With `COCCOCCC(=O)Nc1c(-c2ccc(F)cc2)ncn1C` the figure was -3.986%; with `CC(O)CN(CC(=O)NC(=O)NCC(F)(F)F)c1ccccc1` (configuration not stated), -9.09%; with `CCn1cc(S(=O)(=O)NC2CCCN(CCCc3ccccc3)C2)cn1` (configuration not stated), -6.071%.
As for `O=C(O)c1csc(S(=O)(=O)N2CCCc3cc(OC(F)F)ccc32)c1`, the “Percent Effect” value is recorded as -5.134%.
`CC(=O)NCC(=O)NC1CCc2c(ccc(=O)n2CC2CC2)C1` (configuration not stated): the “Percent Effect” value amounted to -21.87%.
As for `O=S(=O)(N1CCC(n2cccc2)CC1)N1CCCC1c1ccco1` (configuration not stated), the “Percent Effect” value is -32.64%.
As for `CN(CC(=O)NC1(C#N)CCCC1)C1CCCN(c2cccnn2)C1` (configuration not stated), the “Percent Effect” value is reported as 1.351%.
Consider `Cc1cc(-n2cccn2)ccc1CN1CCOCC(CN(C)C)C1` (configuration not stated), for which the “Percent Effect” value is given as -16.76%.
In the case of `COc1ncccc1CNc1cc(N2CCCC2CO)ncn1` (configuration not stated), the “Percent Effect” value is listed as 0.4879%.
For `O=C(NCCNc1cnccn1)c1scnc1Cl`, the “Percent Effect” value is 1.056%.
For the molecule `CN1CCC(N(Cc2ccccc2)C(=O)c2nccn3ccnc23)CC1`, the “Percent Effect” value is given as 3.341%.
As for `COc1ccc(C(=O)NC2CC2)c(OC2CCN(C3CCC3)CC2)c1`, the “Percent Effect” value is recorded as 0.9223%.
Consider `O=S(=O)(Nc1ccc(N2CCOCC2)cn1)c1ccc(F)cc1`, for which the “Percent Effect” value came out at -10.45%.
With `Cc1ccc(C)c(OC(C)C(=O)NCc2cccnc2)c1` (configuration not stated) the figure was -19.9%; with `CC(C)N1CCC(CC(=O)N(C)CC(=O)c2ccc(O)cc2)CC1`, -41.3%; with `CN(C)c1cc(CNC(=O)c2cccnc2O)ccn1`, 123.9%.
With `Cn1cc(C(=O)NC[C@@H]2OC[C@H]3CN(Cc4ccco4)CC[C@H]32)cn1.O=C(O)C(F)(F)F`, the “Percent Effect” value is recorded as 1.243%.
Turning to `CN(C(=O)COCc1ccccc1)C1CCN(CC2CCOC2)CC1` (configuration not stated), the “Percent Effect” value was -14.42%.
With `Cl.O[C@@H]1CN(Cc2cccc(F)c2)CC[C@H]1NCc1ccccn1` the figure was 63.1%; with `Cc1noc(CN2CCCC(Cn3nc(C)nc3C)C2)n1` (configuration not stated), 104.9%.
With `CC(COCC(F)(F)F)NC(=O)c1ccc(-c2ccco2)[nH]c1=O` (configuration not stated) the figure was -22%; with `COc1ccc(CN2CC[C@H]3CO[C@H](CNC(=O)N(C)C)[C@H]3C2)cc1.O=C(O)C(F)(F)F`, -1.403%.
The value for `CNC(=O)NC(=O)CCN1CCN(c2ccc(C(=O)OC)cc2)CC1C` (configuration not stated) was 121.7%; that for `COc1c(C2CCCN2C(=O)c2ccnc(C)n2)c(C)nn1C` (configuration not stated) was 135.1%; that for `O=C(c1ccsc1)N1C[C@@H]2CCN(C(=O)c3cccc(F)c3)[C@@H]2C1` was -29.62%.
Turning to `Cc1ccc(C2CCCCCN2Cc2cn(C)nc2C)s1` (configuration not stated), the “Percent Effect” value was 10.12%.
As for `CCN1CC(c2ccccc2)CC2(CCN(Cc3ncc[nH]3)CC2)C1` (configuration not stated), the “Percent Effect” value turned out to be -4.226%.
For the molecule `Cl.Cl.Cl.c1cncc(CNc2ccc3nc(C4CCNCC4)nn3c2)c1`, the “Percent Effect” value is reported as -18.54%.
